# Measurements from PubChem BioAssay.
# For part of these data: Entries with a potency or affinity are not part of this list. Activity calls are given as the source filed them.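 How the source made its calls, unless noted: active means fitted half-maximal concentration within the tested range, moderate curve steepness, significant signal drop, and little compound fluorescence or bead-linkage interference; inactive means the rest.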
# Assays:
# [1] = biological target: Cell division control protein 42 homolog (Homo sapiens) (UniProt P60953); assay: inhibition of fluorescent GTP binding to constitutively active Cdc42 – biochemical, multiplex bead flow cytometry, Bodipy-FL-GTP, dose response (AID 1333;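 active means fitted half-maximal concentration within the tested dose range, moderate curve steepness, a statistically real signal drop, and little compound fluorescence or tag-binding interference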)
# [2] = biological target: Cell division control protein 42 homolog (Homo sapiens) (UniProt P60953); assay: inhibition of fluorescent GTP binding to wildtype Cdc42 – biochemical, multiplex bead flow cytometry, Bodipy-FL-GTP, dose response (AID 1334); conditions: bead-based flow cytometry, Bodipy-FL-GTP binding to GST-Cdc42; at 100 µM (top of the series) unless noted
# [3] = biological target: GTPase HRas (Homo sapiens) (UniProt P01112); assay: Ras wt fluorescent GTP loading blockade – biochemical, wildtype, multiplex bead flow cytometry, dose response (AID 1335;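 active means fitted half-maximal concentration within 10 nM to 100 µM, steepness 0.5 to 2, significant signal drop, low assay interference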); conditions: bead-based flow cytometry, Bodipy-GTP binding to GST-Ras; at 100 µM (top of the series) unless noted
# [4] = tested on: Ras-related protein Rab-7a (dog), GTP binding; assay: blockers of fluorescent GTP binding to Rab7 – biochemical, wildtype, multiplex bead flow cytometry, dose response (AID 1336; call rule not given here)
# [5] = biological target: Ras-related C3 botulinum toxin substrate 1 (Homo sapiens) (UniProt P63000); assay: inhibition of wildtype Rac1 nucleotide loading – biochemical, multiplex bead flow cytometry, dose response (AID 1340;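 active means dose curve with midpoint inside tested range, moderate steepness, plateau gap beyond fit error, low compound glow and bead-link interference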); conditions: GST-Rac1 beads, Bodipy-FL-GTP binding; at 100 µM (top of the series) unless noted
# [6] = biological target: GTPase HRas (Homo sapiens) (UniProt P01112); assay: blockade of GTP loading onto mutant Ras – biochemical, activated mutant, multiplex bead flow cytometry, dose response (AID 1341;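 active means dose-response curve with midpoint inside the tested range, moderate steepness, significant amplitude and little compound fluorescence or bead-attachment interference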;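 further: GST-tagged constitutively activated Ras mutant immobilized on beads and multiplexed with other GTPases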)
# GTPase HRas (Homo sapiens), sequence (P01112 whole entry, looked up): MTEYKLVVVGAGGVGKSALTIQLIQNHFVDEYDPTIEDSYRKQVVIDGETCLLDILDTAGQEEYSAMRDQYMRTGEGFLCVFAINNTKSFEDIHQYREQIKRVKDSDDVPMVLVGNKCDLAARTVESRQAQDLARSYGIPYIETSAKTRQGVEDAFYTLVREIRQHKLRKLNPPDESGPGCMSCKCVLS
# Cell division control protein 42 homolog (Homo sapiens), sequence (P60953 whole entry, looked up): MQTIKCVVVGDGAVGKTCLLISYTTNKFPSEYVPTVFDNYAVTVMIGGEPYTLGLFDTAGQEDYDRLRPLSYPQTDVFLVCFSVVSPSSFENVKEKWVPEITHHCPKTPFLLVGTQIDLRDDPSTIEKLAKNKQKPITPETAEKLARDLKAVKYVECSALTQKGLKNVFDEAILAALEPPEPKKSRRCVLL
SMILES,outcome [1],"fluorescence, percent of control (lower = inhibition) [2] [%]","GTP binding, percent of control [3] [%]",outcome [4],"GTP binding signal, raw median fluorescence (lower = inhibition) (MCF (arbitrary fluorescence units)) [5]",outcome [6]
COc1cc(/C=C2\SC(c3ccccc3)=NC2=O)cc(Cl)c1O,inactive,26.3,71,inactive,190,inactive
CSc1nnc(-c2cc(Br)ccc2N=Cc2c(C)[nH]n(-c3ccccc3)c2=O)c(=O)[nH]1,inactive,24.2,67.4,inactive,183,inactive
COc1cc(/C=N\NC(=O)c2ccc(Cn3nc([N+](=O)[O-])c(Cl)c3C)o2)ccc1O,inactive,29.9,82,inactive,107,inactive
O=C(O)Cn1c(SCCOc2ccccc2Cl)nc2ccccc21,inactive,60.2,86.5,inactive,30.5,inactive
O=C(Cn1cnc2cc([N+](=O)[O-])ccc2c1=O)NCCc1ccc(Cl)cc1,inactive,36.8,85.2,inactive,244,inactive
O=C(CCc1ccccn1)N1CCCC(CNS(=O)(=O)c2cccs2)C1 (stereo not given),inactive,36.9,82.7,inactive,279,inactive
CCCCCN1CC(O)=C(c2nc(-c3ccc(Cl)cc3)cs2)C1=N,inactive,88.4,167,inactive,184,inactive
CCc1ccc(OCc2cccc(C(=O)O)c2)cc1,inactive,58.6,87.5,inactive,32.6,inactive
CC(=O)Nc1ccc(Nc2ccc3c4c(cc(=O)n3C)-c3ccccc3C(=O)c24)cc1,inactive,34.8,80.5,inactive,205,inactive
O=S(=O)(Nc1cccc(-c2cn3cccnc3n2)c1)c1ccccc1,inactive,34.9,48.7,inactive,114,inactive
CN(C)c1ccc([C@@H]2[C@@H]([N+](=O)[O-])[C@H]3C=Cc4ccccc4N3[C@H]2C(=O)c2ccc(Cl)cc2)cc1,inactive,46.5,60.6,inactive,169,inactive
COc1cccc(CNCc2ccc(C(=O)O)s2)c1,inactive,61.9,84.8,inactive,32.9,inactive
Cc1cccc(CN2C(=O)N/C(=C/c3ccc(C)s3)C2=O)c1,inactive,72,82.5,inactive,201,inactive
CCN(CC)c1ccc(/C=C(/C#N)c2nc3ccc(C)cc3[nH]2)c(OC(C)C)c1,inactive,96.1,108,inactive,264,inactive
CCNC(=O)c1cc2c(=O)n3cccc(C)c3nc2n(CCc2ccccc2)c1=N,inactive,74,113,inactive,126,inactive
COc1ccccc1OCCn1cc(C(=O)O)c2ccccc21,inactive,102,139,inactive,87.3,inactive
O=c1c2ccccc2nc2c3ccccc3c(NCCO)nn12,inactive,27.1,65,inactive,165,inactive
Cc1cc(C)cc(C(=O)N(NC(=O)Nc2ccc(Cl)cc2)C(C)(C)C)c1,inactive,94.9,150,inactive,186,inactive
Cc1cccc(NCc2ccc(O)c3ncccc23)c1C,inactive,39.8,84.4,inactive,259,inactive
CCOC(=O)C1(Cc2cccc(F)c2)CCN(Cc2nc(CC)[nH]c2C)CC1,inactive,48.2,90.4,inactive,274,inactive
COc1cc(/C=N/Nc2nncn2/N=C/c2ccc(O)c(OC)c2)ccc1O,inactive,30.7,68.3,inactive,147,inactive
Cc1[nH]c2ccccc2c1C(=O)CNc1nccs1,inactive,50.6,58,inactive,0,inactive
COc1ccc(Nc2nc(-c3c(C)nc4ncccn34)cs2)cc1,inactive,29,66,inactive,140,inactive
CCN(CC)c1ccc(/C=C/C(=O)c2ccc(Br)cc2)cc1,inactive,312,319,inactive,0,inactive
S=C(Nc1ccc(Oc2ccccc2)cc1)NC1CCCCCC1,inactive,28,87.3,inactive,300,inactive
NC(=S)N=Nc1c(O)[nH]c2c(Br)cc(Br)cc12,inactive,32.3,73,inactive,198,inactive
O=C(O)c1cc(C(=O)O)cc(-c2ccc(/C=c3/sc4nc5ccccc5n4c3=O)o2)c1,inactive,30,72.3,inactive,185,inactive
CCc1ccccc1NCc1sc(C(=O)O)cc1C,inactive,61.1,87.1,inactive,31.9,inactive
c1ccc(CN2CCN(CCOCCOc3cccc4ccccc34)CC2)cc1,inactive,28.9,79,inactive,234,inactive
COc1ccccc1OCc1ccoc1C(=O)O,inactive,62.9,87,inactive,35.8,inactive
